According to PubChem BioAssay AID651820 (National Center for Advancing Translational Sciences (NCATS), 2012):
Out of some 340,000 compounds screened, about 12,000 (3.5%) were called active. Another 18% or so got no clear call; they are omitted. Many of the other results were omitted from the sample, so actives are more common in it than they were. Values without a mark were called inactive. Calls follow the shape of the dose curve; as a rule, active = well fitted inhibition curve with a large enough effect; inconclusive = small, poorly fitted or top-dose-only effect, or another doubt; inactive = no such curve, though single readings can be large or run the other way.

Test: qHTS Assay for Inhibitors of Hepatitis C Virus (HCV)
Settings: Huh7.5.1 HCVcc-Cre infection, luciferase reporter, 44 h; series mostly up to 41.8 µM; activity change, negative = inhibition: at the top concentration
Procedure, shortened: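 1,000 cells/well; 4 h culture; + compound; + HCVcc-Cre (~0.5 moi); 44 h; luciferase substrate, RT 15 min; read 15 sec.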
% is scaled to controls: 0 for no effect and ±100 for the full control effect; potency is read from the fitted curve at half-maximal effect.

| SMILES | activity change, negative = inhibition | Potency |
| --- | --- | --- |
| NC(=O)NC(=O)CSc1nc2cc([N+](=O)[O-])ccc2n1-c1cccc(C(F)(F)F)c1 | – | 10 µM (active) |
| COc1ccccc1CNC(=O)COC(=O)CNS(=O)(=O)c1ccc(NC(C)=O)cc1 | 3.91% | – |
| CC(=O)c1c(C)oc2ccc(NS(=O)(=O)c3ccccc3)cc12 | -15.2% | – |
| O=C(NCCS(=O)(=O)N1CCN(c2ccc(F)cc2)CC1)c1ccc2c(c1)OCO2 | -7.36% | – |
| COC(=O)c1c(NC(=O)CCCC(=O)O)sc2c1CCCCC2 | -1.74% | – |
| Cn1nnnc1SCC(=O)Nc1nc2ccccc2s1 | -9.51% | – |
| CCC1(c2ccccc2)NC(=O)N(CC(=O)Nc2ccccc2C(=O)NC2CCCC2)C1=O (configuration not stated) | -12.5% | – |
| C[C@]12c3[nH]c4ccc(Cl)cc4c3CCN1C(=O)[C@@H](CC(=O)NCCCn1ccnc1)C[C@@H]2C(=O)N1CCOCC1 | -1.63% | – |
| CCOC(=O)c1c(-c2ccccc2)oc2ccc(OCC(N)=O)cc12 | – | 10 µM (active) |
| O=C1NC(c2ccccc2)Cc2ccncc21 (configuration not stated) | -5.27% | – |
| O=C(Nc1ccccc1C(=O)NCC1CCCO1)c1ccccc1F (configuration not stated) | 2.29% | – |
| Cc1ccc(CN2CCC(n3nccc3NC(=O)CCCc3ccccc3)CC2)o1 | 0.657% | – |
| O=C(Nc1cc2c3c(c1)CC(=O)N3CCC2)c1ccccc1F | -15% | – |
| O=C(CN1CCN(c2ccccc2O)CC1)NC(=O)NCc1ccccc1 | -28.3% | – |
| O=C(COC(=O)c1cc(S(=O)(=O)N2CCOCC2)ccc1F)NC1CC1 | 20.7% | – |
| CCCCn1c(SCC(=O)N2CCC(C(=O)OCC)CC2)nc2cc(S(N)(=O)=O)ccc21 | -7.54% | – |
| O=C(Nc1ccc2sc3ccccc3c(=O)c2c1)c1ccccc1Cl | – | 3.55 µM (active) |
| Cc1ccc(C)c(N2CCN(C(=O)CCc3nc4ccccc4[nH]3)CC2)c1 | 3.71% [at 8.37 µM] | – |
| CCCCn1c(N)c(N(CC(C)C)C(=O)c2cnc(C)cn2)c(=O)[nH]c1=O | 31.4% | – |
| CCCOc1ccc(N/C=C/C(=O)C(C)(C)C)cc1 | 3.9% | – |
| CCN1CCc2c(C#N)c(NCc3ccccc3)nc(NCCO)c2C1 | -15.5% | – |
| COc1ccccc1C(=O)NCC(=O)NCCSc1ccc(Br)cc1 | 31.4% | – |
| CCOc1cc(N2CCOCC2)c(OCC)cc1NC(=O)c1ccc(C)s1 | – | 25.1 µM (active) |
| CCOc1ccc2oc(C(=O)N(CC)CC(=O)Nc3ccc(NC(C)=O)cc3)c(C)c2c1 | -16.3% | – |
| O=C(CN1C(=O)NC2(CCCC2)C1=O)Nc1cc(C(F)(F)F)ccc1N1CCOCC1 | 16.6% | – |
| CC(=O)Nc1ccc(NC(=O)C2CCCN(S(=O)(=O)c3ccc(Cl)cc3)C2)cc1 (configuration not stated) | 27% | – |

| SMILES | activity change, negative = inhibition | Potency |
| --- | --- | --- |
| O=C(Nc1ccc(N2CCN(C(=O)C3CC3)CC2)cc1)c1cccs1 | -3.63% | – |
| COc1ccc(C(=O)C[n+]2ccc(N)c(C)c2C)cc1 | – | 2.24 µM (active) |
| CCOc1ncccc1C(=O)NNC(=O)c1cccc(S(=O)(=O)Nc2ccccc2OC)c1 | 3.32% | – |
| CN(CC(=O)Nc1cccc(F)c1)C(=O)C1CSC2(C)CCC(=O)N12 (configuration not stated) | 6.19% | – |
| O=C(CNc1ccccc1N1CCCC1=O)Nc1cc(Cl)ccc1-n1cncn1 | 0.824% | – |
| Cc1ccc(C)c(N2CCN(C(=O)CCc3nc(-c4cccc(C(F)(F)F)c4)no3)CC2)c1 | 2.72% | – |
| N=c1n(Cc2ccc(Cl)cc2)c2ccccc2n1CC(O)c1ccco1 (configuration not stated) | – | 11.2 µM (active) |
| CCOc1ccc(Br)cc1S(=O)(=O)Nc1ccc(S(=O)(=O)Nc2cc(C)on2)cc1 | 4.99% | – |
| O=C(OCCOc1ccccc1Cl)c1cc(S(=O)(=O)N2CCCCC2)ccc1N1CCOCC1 | – | 2.51 µM (active) |
| CCOC(=O)CSc1nnc(-c2cccc(Br)c2)o1 | 15.7% | – |
| Cc1ccc(Cn2c(C)c3cnn(CC(=O)NCCN4CCOCC4)c(=O)c3c2C)cc1 | 3.09% | – |
| CCn1c(NCCc2ccc(OC)c(OC)c2)nc2c1c(=O)n(C)c(=O)n2C | – | 11.2 µM (active) |
| Cc1ccc(S(=O)(=O)N2CCN(C)CC2)cc1 | 19.8% | – |
| CCN1C(=O)N[C@@H](c2ccccc2)C(C(=O)OC)=C1C | 7.95% | – |
| COc1ccc(CNC(=O)COC(=O)C(CCSC)N2C(=O)c3ccccc3C2=O)cc1 (configuration not stated) | 4.01% | – |
| COc1ccc(CNC(=O)C[C@H]2C[C@H](C(=O)N3CCOCC3)[C@@]3(C)c4[nH]c5cc(CCC(=O)N(C)C)ccc5c4CCN3C2=O)cc1OC | 19.4% | – |
| Cn1cc(/C=C/c2nc3ccccc3c(=O)n2-c2cccc([N+](=O)[O-])c2)c2ccccc21 | 1.56% | – |
| O=C(/C=C/c1ccc(F)cc1)Nc1cccc(S(=O)(=O)Nc2cccc(C(F)(F)F)c2)c1 | -16.9% | – |
| CCOC(=O)C(C)n1cnc2sc(C)c(C)c2c1=O (configuration not stated) | 1.73% | – |
| Cc1ccc(S(=O)(=O)N2CCOCC2)cc1C(=O)Nc1ccccc1N1CCCC1 | 16.1% | – |
| CCOc1ccc(-c2c(C)n([O-])c3c([n+]2=O)CCCC3)cc1 | 3.27% | – |
| COc1cc(CC(=O)Nc2nc(-c3ccc(F)c(F)c3)cs2)cc(OC)c1OC | – | 10 µM (active) |
| COc1ccc(OCCCCN2CCC(C)CC2)cc1 | -9.49% | – |
| Cc1ccccc1CSCCNC(=O)c1ccc(N(C)S(=O)(=O)c2ccccc2)cc1 | – | 10 µM (active) |
| C/C=C/c1ccc(OCCOc2ccc(C=O)cc2OC)c(OC)c1 | 0.431% | – |
| O=C(COC(=O)c1ccc([N+](=O)[O-])o1)NC12CC3CC(CC(C3)C1)C2 | 7.78% | – |
